Laboratory results published in PubChem BioAssay (EPA / NIEHS).
Calls of active or inactive are those of the source. How the source made its calls: active means hit-call score of the fitted dose curve at least 0.9, where 1 is the maximum; inactive means score below 0.9.

Assays:
[1] = read-out: Human Leukocyte Antigen - DR isotype (HLADR), HLA-DRA (gene 3122); experiment: BSK_BE3C_HLADR: BioMAP Diversity Plus: BE3C Assay for Human Leukocyte Antigen - DR isotype (HLADR) Biomarker Activity (AID 2283032); conditions: primary human bronchial epithelial cells; actives raise or lower the signal
How it was run: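 Cell-surface HLA-DR ELISA readout at 24 h after dosing in the BE3C primary human lung bronchial epithelial system; gain or loss of signal against DMSO, with parallel sulforhodamine B staining of total protein for overt cytotoxicity.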

[2] = read-out: Vascular cell adhesion molecule 1 (VCAM1), VCAM1 (gene 7412); experiment: BSK_4H_VCAM1: BioMAP Diversity Plus: 4H Assay for Vascular cell adhesion molecule 1 (VCAM1) Biomarker Activity (AID 2283033); conditions: primary human endothelial cells (HUVEC); actives raise or lower the signal
How it was run: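 VCAM-1 ELISA read 24 h after chemical dosing of HUVEC in the BioMAP 4H system, with gain or loss of signal fitted relative to DMSO. Parallel SRB staining (560 nm) checked overt cytotoxicity.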

[3] = read-out: Interferon-gamma inducible Protein 10 (IP10), CXCL10 (gene 3627); experiment: BSK_BE3C_IP10: BioMAP Diversity Plus: BE3C Assay for Interferon-gamma inducible Protein 10 (IP10) Biomarker Activity (AID 2283034); conditions: primary human bronchial epithelial cells; actives raise or lower the signal
How it was run: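 IP-10 quantified by ELISA in human primary bronchial epithelial cell cultures at 24 hours post-dosing. Gain or loss of signal fitted relative to DMSO; parallel SRB staining assessed overt cytotoxicity.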

[4] = read-out: Monokine induced gamma interferon (MIG), CXCL9 (gene 4283); experiment: BSK_BE3C_MIG: BioMAP Diversity Plus: BE3C Assay for Monokine induced gamma interferon (MIG) Biomarker Activity (AID 2283035); conditions: primary human bronchial epithelial cells; actives raise or lower the signal
How it was run: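 hu bronchial epithelial 1° cells, 24 h cpd; MIG by ELISA; bidirectional fit, DMSO = baseline.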

[5] = read-out: Transforming growth factor beta 1 (TGFb1), TGFB1 (gene 7040); experiment: BSK_BE3C_TGFb1: BioMAP Diversity Plus: BE3C Assay for Transforming growth factor beta 1 (TGFb1) Biomarker Activity (AID 2283036); conditions: primary human bronchial epithelial cells; actives raise or lower the signal
How it was run: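 ELISA readout of TGF-b1 from human lung bronchial epithelial primary cells, taken 24 h post-treatment. Gain or loss of signal fitted relative to DMSO baseline, with parallel SRB staining for overt cytotoxicity.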

[6] = read-out: Plasminogen activator inhibitor-1 (PAI1), SERPINE1 (gene 5054); experiment: BSK_BE3C_PAI1: BioMAP Diversity Plus: BE3C Assay for Plasminogen activator inhibitor-1 (PAI1) Biomarker Activity (AID 2283037); conditions: primary human bronchial epithelial cells; actives raise or lower the signal
How it was run: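 PAI-1 was measured by ELISA in human primary bronchial epithelial cultures 24 h after chemical dosing, with cytotoxicity checked by SRB total-protein staining in parallel cultures. Activity was fitted in both directions relative to DMSO.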

[7] = read-out: urokinase plasminogen activator (uPA), PLAU (gene 5328); experiment: BSK_BE3C_uPA: BioMAP Diversity Plus: BE3C Assay for urokinase plasminogen activator (uPA) Biomarker Activity (AID 2283038); conditions: primary human bronchial epithelial cells; actives raise or lower the signal
How it was run: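 Bronchial epithelial cells (human, primary); chemical 24 h; uPA by ELISA; bidirectional fit vs DMSO. SRB (0.1%, after 10% TCA fixation, 560 nm) in parallel cultures for cytotoxicity.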

[8] = read-out: Urokinase-type plasminogen activator receptor (uPAR), PLAUR (gene 5329); experiment: BSK_BE3C_uPAR: BioMAP Diversity Plus: BE3C Assay for Urokinase-type plasminogen activator receptor (uPAR) Biomarker Activity (AID 2283039); conditions: primary human bronchial epithelial cells; actives raise or lower the signal
How it was run: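 uPAR levels were measured by ELISA after 24 h compound treatment of primary human bronchial epithelial cells, fitted in both directions relative to DMSO. Parallel SRB staining served as the cytotoxicity read-out.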

[9] = read-out: Interleukin-6 (IL6), IL6 (gene 3569); experiment: BSK_CASM3C_IL6: BioMAP Diversity Plus: CASM3C Assay for Interleukin-6 (IL6) Biomarker Activity for (AID 2283040); conditions: primary human coronary artery smooth muscle cells; actives raise or lower the signal
[10] = read-out: Tissue plasminogen activator (tPA), PLAT (gene 5327); experiment: BSK_BE3C_tPA: BioMAP Diversity Plus: BE3C Assay for Tissue plasminogen activator (tPA) Biomarker Activity (AID 2283041); conditions: primary human bronchial epithelial cells; actives raise or lower the signal
How it was run: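 tPA measured by ELISA 24 h after dosing human primary bronchial epithelial cells (BE3C system). Changes in either direction were fitted against DMSO. Parallel cultures were stained with SRB to flag overt cytotoxicity.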

Measured: AC50

O=C(O)C1(C(=O)Nc2ccc(Cl)cc2Cl)CC1
active: [1] 10.7 µM | [3] 23.8 µM
inactive: all other assays above

C#C[C@]1(O)CC[C@H]2[C@@H]3CCC4=CC(=O)CC[C@@H]4[C@H]3CC[C@@]21CC
inactive: all assays above

CCOC(=O)C(C)Oc1ccc(Oc2cnc3cc(Cl)ccc3n2)cc1 (centres undefined)
not listed: [5]
inactive: all other assays above

c1ccc2[nH]c(-c3cscn3)nc2c1
inactive: all assays above

CC(C)CCCCCCc1ccc(O)cc1
active: [1] 26.2 µM | [2] 7.96 µM | [3] 14.7 µM | [4] 33.4 µM | [5] 26.2 µM | [6] 31 µM | [7] 31.6 µM | [8] 33.3 µM | [9] 36.9 µM | [10] 14.5 µM

c1ccc(Nc2ccccc2)cc1
active: [5] 3.97 µM
inactive: all other assays above

C[C@]12CC[C@@H]3c4ccc(O)cc4C[C@@H](CCCCCCCCCS(=O)CCCC(F)(F)C(F)(F)F)[C@H]3[C@@H]1CC[C@@H]2O (some centres undefined)
inactive: all assays above

CCCOC(=O)NCCCN(C)C
active: [1] 4.29 µM | [8] 0.148 µM
not listed: [10]
inactive: all other assays above

C=CCOC(Cn1ccnc1)c1ccc(Cl)cc1Cl (centres undefined)
inactive: all assays above

O=C(Nc1ccc([N+](=O)[O-])cc1Cl)c1cc(Cl)ccc1O
inactive: [5] | [6]
active: [1] 0.148 µM | [2] 0.412 µM | [3] 0.302 µM | [4] 0.148 µM | [8] 0.148 µM | [9] 0.308 µM

O=C(c1ccccc1)C1CCCCC1
not listed: [10]
inactive: all other assays above

CC(C)(C)[C@@H](O)[C@@H](Cc1ccc(Cl)cc1)n1cncn1
inactive: all assays above

COC(=O)c1c(Cl)nn(C)c1S(=O)(=O)NC(=O)Nc1nc(OC)cc(OC)n1
inactive: all assays above

CC(=O)[C@H]1CC[C@H]2[C@@H]3CCC4=CC(=O)CC[C@]4(C)[C@H]3CC[C@]12C
not listed: [2] | [10]
inactive: all other assays above

COC(=O)c1ccccc1C(=O)O
inactive: all assays above

CCNc1nc(N)nc(Cl)n1
active: [7] 10.9 µM
not listed: [10]
inactive: all other assays above

CCN(Cc1c(F)cccc1Cl)c1c([N+](=O)[O-])cc(C(F)(F)F)cc1[N+](=O)[O-]
active: [2] 4.57 µM
inactive: all other assays above

Oc1ccc(C(c2ccc(O)cc2)C(Cl)(Cl)Cl)cc1
active: [1] 26.5 µM | [2] 26 µM | [3] 29.3 µM | [4] 34.7 µM | [6] 28.5 µM | [7] 36.6 µM | [8] 31.1 µM
inactive: [5] | [9] | [10]

CCCCCOC(=O)COc1cc(N2C(=O)C3=C(CCCC3)C2=O)c(F)cc1Cl
inactive: all assays above

CCCN(CCC)c1c([N+](=O)[O-])cc(C(F)(F)F)c(N)c1[N+](=O)[O-]
active: [1] 11.6 µM | [2] 20 µM | [3] 32.6 µM | [4] 22.9 µM | [6] 36.2 µM
inactive: [5] | [7] | [9] | [10]

CCCCOCCOCCOCc1cc2c(cc1CCC)OCO2
inactive: all assays above

CSC(=O)c1cccc2nnsc12
inactive: all assays above

CC1(C)C(C=C(Cl)Cl)C1C(=O)OCc1cccc(Oc2ccccc2)c1 (centres undefined)
active: [9] 6.26 µM
not listed: [10]
inactive: all other assays above

CCCCCCC(C)OC(=O)COc1nc(F)c(Cl)c(N)c1Cl (centres undefined)
active: [2] 39 µM
inactive: all other assays above

COc1c(Cl)ccc(Cl)c1C(=O)O
not listed: [10]
inactive: all other assays above

COC(=O)c1ccccc1S(=O)(=O)NC(=O)Nc1nc(OC(F)F)cc(OC(F)F)n1
inactive: all assays above

C[C@]12C[C@H](O)[C@H]3[C@@H](CCC4=CC(=O)CC[C@@]43C)[C@@H]1CC[C@@H]2C(=O)CO
active: [3] 34.8 µM | [9] 0.447 µM
inactive: all other assays above

COCCO
inactive: all assays above

COc1nc(C)nc(NC(=O)NS(=O)(=O)c2ccccc2OCCCl)n1
inactive: all assays above
